Assay outcomes (PubChem)
Shown are actives, neighbours in structure and some others; about 0.41% of the full set was active somewhere.
N370S GC mod – inhibits or activates N370S mutant glucocerebrosidase | N370S GC spleen homogenate, 4MU-glucoside fluorescence | P04062 | Potency, µM (doses to about 59.4 µM), for the others: at the top dose activity change, negative = inhibition, usual class: inhibitors | AID 2101 | 330,000 compounds, 0.092% hits;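 further: potency means the concentration at half of the fitted maximal effect; 0% = full enzyme activity and -100% = no enzyme basal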
GAA glycogen – GAA glycogen-cleavage inhibition or activation; P10253; recombinant GAA, glycogen substrate, Amplex Red glucose oxidase fluorescence; Potency, µM (titrated, usually from 76.4 µM), without a hit: at the highest dose activity change, negative = inhibition, most hits filed as inhibitors; 300,000 compounds, 0.38% hits;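 further: potency means the concentration at half of the fitted maximal effect; 0% = full enzyme reaction and -100% = no-enzyme basal signal; the screen sought inhibitors and activators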
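Recombinant human alpha-glucosidase (4 nM final) hydrolysed bovine liver glycogen (30 ug) for 40 min at 37 C in pH 5.0 citrate/phosphate with 0.01% Tween-20. Released glucose detected by glucose oxidase/Amplex Red, Ex 573/Em 610 nm. Compounds up to 77 uM; AC50 from Hill fits.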
aGal spleen mod – inhibitors or activators of human alpha-galactosidase in spleen homogenate; P06280; human spleen homogenate, 4MU-alpha-Gal fluorescence, 40 min; Potency, µM (series often up to 80 µM), for inactives: at the top dose activity change, negative = inhibition, usual class: inhibitors; 240,000 compounds, 0.008% hits; AID 2107;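 further: potency means the concentration at half of the fitted maximal effect; 0% = enzyme with vehicle and -100% = no enzyme basal signal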
Target sequence (P06280 32-429 limits assumed): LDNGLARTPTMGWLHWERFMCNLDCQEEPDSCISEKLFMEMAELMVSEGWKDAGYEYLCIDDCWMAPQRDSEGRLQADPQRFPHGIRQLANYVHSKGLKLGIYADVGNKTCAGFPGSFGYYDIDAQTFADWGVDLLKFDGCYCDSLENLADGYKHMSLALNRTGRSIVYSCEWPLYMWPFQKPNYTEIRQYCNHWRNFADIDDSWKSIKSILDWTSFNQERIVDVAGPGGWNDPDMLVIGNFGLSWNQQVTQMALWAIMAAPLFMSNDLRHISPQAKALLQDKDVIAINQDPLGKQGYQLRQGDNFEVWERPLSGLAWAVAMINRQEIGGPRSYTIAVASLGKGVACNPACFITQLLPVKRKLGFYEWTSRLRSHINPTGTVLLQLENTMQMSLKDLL
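Spleen homogenate 1 ug + cpd (titration) + 4-MU-alpha-D-galactopyranoside 1 mM; 37C 40 min; 50 mM citrate/phosphate pH 5.0, 0.01% Tween-20; stop pH 10; fluorescence 365/440; AC50 via Hill.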
GAA inhib – blocks human lysosomal alpha-glucosidase; 200,000 compounds, 0.005% hits; AID 1466; P10253; Potency, µM (titrated, usually from 76.9 µM), inactives show at the top dose activity change, negative = inhibition, usual class: inhibitors; purified human GAA, 4-MU-alpha-glucoside fluorescence;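 further: potency means the concentration at half of the fitted maximal effect; plate controls were uninhibited enzyme wells for no effect and no-enzyme background for full effect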
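Activity normalized between no-enzyme (basal) and enzyme-only wells. Conditions: 4 nM human enzyme, 400 uM fluorogenic substrate, citrate/phosphate pH 5.0 with Tween-20, 20 min room temperature, compounds up to 77 uM.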
aGlu spleen mod – inhibits or activates alpha-glucosidase in human spleen homogenate; Potency, µM (top dose mostly 79.9 µM), inactives show at the highest dose activity change, negative = inhibition, usual class: inhibitors; human spleen homogenate, 4-MU-alpha-glucoside fluorescence; P10253; 240,000 compounds, 0.006% hits;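 further: potency means the concentration at half of the fitted maximal effect; 0% = enzyme with vehicle and -100% = no enzyme basal signal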
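AC50 values come from Hill-equation fits of concentration-response data, normalized to no-enzyme and full-activity controls. Enzyme source: 1 ug human spleen homogenate; 1 mM fluorogenic 4-MU glucoside, pH 5.0 citrate buffer, 37 C, 40 min.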
GLA inh pH 4.5 – alpha-galactosidase A (human) inhibition, pH 4.5; purified enzyme, 4-MU-alpha-Gal fluorescence, pH 4.5; activity change, negative = inhibition, % at 105 µM; P06280; 230,000 tested, under 10 active;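 further: 0% = full activity with enzyme and -100% = basal without enzyme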
* marks the source's active call; other numbers are inactive results; ? = inconclusive; . = not tested or not shown; ! = a repeat was not active; [ ] = dose if it differs, or a comment. The call rests on the fitted dose curve; in most records, active means well fitted curve in the direction sought with a large enough effect; inconclusive means small, poorly fitted or top-dose-only effect, or another doubt; inactive means no such curve, though single readings can be large; an effect the other way counts as inactive or inconclusive.

SMILES	N370S GC mod	GAA glycogen	aGal spleen mod	GAA inhib	aGlu spleen mod	GLA inh pH 4.5
Oc1ccc(/C=N/NP(=S)(c2ccccc2)c2ccccc2)cc1O	2%	16µM*	4%	-7%	-2%	-27
CC(C)NCC(O)COc1cccc2[nH]ccc12 (stereo unspecified)	8%	-2%	10µM*!	-8%[15.4 µM]	0%	-3
O=[N+]([O-])c1ccc2c3c(cccc13)CC2	3%	.	26%	.	-1%	.
C[C@@H]1O[C@@H](O[C@H]2CC[C@@H](O[C@H]3[C@H](O)C[C@H](c4ccc5c(c4O)C(=O)C4=C(C5=O)[C@@]5(O)C(=O)C[C@](C)(O[C@H]6CC[C@H](O[C@H]7C=CC(=O)[C@H](C)O7)[C@H](C)O6)C[C@@]5(O)C=C4)O[C@@H]3C)O[C@H]2C)C=CC1=O	-2%	.	7%	.	-7%	.
CC(C)NC[C@@H](O)COc1cccc2[nH]ccc12	11%	.	8%	.	11%	7
CCOc1cccc(CNCCc2c(C)[nH]c3ccc(OC(F)(F)F)cc23)c1O	8.9µM*	3%	.	.	.	.
N#CSCSC#N	-4%	.	-9%	.	1%	.
Oc1ccccc1/C=N/NP(=S)(c1ccccc1)c1ccccc1	5%	-3%	-12%	-7%	-1%	-17
Nc1ccc2c3c(cccc13)CC2	-3%	25µM*	9%	4%	-11%	7
C=CCN1CCc2cccc3c2[C@H]1Cc1ccc(O)c(O)c1-3	-12%	6.3µM*	.	.	.	.
Cc1onc(-c2ccccc2)c1C(=O)Nc1ccc(S(=O)(=O)N2CCCC2)cc1	-8%	14µM*	4%	-2%	2%	-3
Clc1ccc(C(c2ccccc2Cl)C(Cl)(Cl)Cl)cc1 (stereo unspecified)	2%	.	20%	.	12%	.
Cc1cc(C(=O)CS(=O)(=O)c2ccc(F)cc2)cc(C)c1OC(=O)N(C)C	4%	-5%	28µM*	-1%	?	11
Oc1ccc(/C=N/NP(=S)(c2ccccc2)c2ccccc2)c(O)c1O	.	16µM*	-2%	?	-4%	-8
CC(=O)OCC[N+](C)(C)C	11%	9.9µM*!	-12%	-1%[15.4 µM]	2%	2
Cc1[nH]c2ccc(OC(F)(F)F)cc2c1CCNCc1ccc(Cl)cc1	?	2%	.	.	.	.
CCCN1CCc2cc(O)cc3c2C1Cc1ccc(O)c(O)c1-3 (stereo unspecified)	2%	.	4%	.	-6%	-2
Cc1[nH]c2ccc(OC(F)(F)F)cc2c1CCNCc1cccc([N+](=O)[O-])c1	16µM*	-2%	.	.	.	.
N#CC(Cl)Cl	6%	.	-3%	.	-10%	.
Oc1cc2c(cc1O)[C@H]1c3ccccc3CN[C@@H]1CC2	-4%	2.5µM*	-3%	-6%[15.4 µM]	7%	8
c1ccc2c(c1)Nc1ccccc1S2	-2%	18µM*	-3%	2%[15.4 µM]	-3%	17
CN(C)C(=O)Oc1c(Cl)cc(Cl)c2ccccc12	-8%	1%	1%	-8%	-5%	-10
CC(=O)[O-].CC(=O)[O-].O.O.[Cd+2]	5%	.	-12%	.	-6%	.
CN(C)c1ccc(N(C)C)cc1	-4%	.	-4%	.	-10%	.
